HP1b binding inh: HP1-beta chromodomain-methylated histone interaction inhibition | P83916 | AlphaScreen HP1-beta / biotin-H3K9me3 peptide binding | Potency, µM (highest dose often 114 µM), usual class: inhibitors | hit rate 0.56% among 390,000 | AID 540317; also: nearly all actives have a fitted effect of over 70% in size
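Compound inhibition of the preformed complex between 50 nM HP1-beta and 50 nM biotinylated H3K9me3 peptide was read by AlphaScreen. Buffer was PBS pH 7.4 with 0.01% Tween-20. Incubations ran 30 min at room temperature, with 10 ug/mL donor/acceptor beads.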
L3MBTL1 block: blocks human L3MBTL1; hit rate 0.66% among 230,000; AlphaScreen L3MBTL1–H3K9me1 peptide binding; Potency, µM (titrated, usually from 57.1 µM), most hits filed as inhibitors; also: nearly all actives have a fitted effect of over 60% in size
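L3MBTL1 50 nM + b-AHA-H3(1-15)K9me1 75 nM, 30 min RT; compound added, 30 min RT; streptavidin donor/Ni-chelate acceptor beads 10 ug/mL each final, 30 min RT dark; AlphaScreen read.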
G9a inh: blocks human histone lysine methyltransferase G9a; AID 504332; hit rate 8.8% among 350,000; Potency, µM (highest dose often 102 µM), most hits filed as inhibitors; Q96KQ7; G9a H3K9 monomethylation, AlphaScreen, 2 h; also: nearly all actives have a fitted effect of over 75% in size
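G9a (20 nM) preincubated 15 min RT with compounds, then 500 nM biotinylated H3K9 peptide and 20 uM SAM added; 2 h RT reaction. Monomethyl-H3K9 product detected by AlphaScreen with anti-H3K9me1 antibody, streptavidin donor and anti-rabbit IgG acceptor beads.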
JMJD2A Tudor: blocks the human JMJD2A Tudor domain; O75164; AlphaScreen JMJD2A-Tudor / H3K4me3 peptide binding; Potency, µM (series often up to 114 µM), hits mostly inhibitors; hit rate 4.4% among 390,000; AID 504339; also: nearly all actives have a fitted effect of over 50% in size
BAZ2B inh: inhibitors of human BAZ2B bromodomain; Potency, µM (titrated, usually from 114 µM), most hits filed as inhibitors; AID 504333; AlphaScreen BAZ2B-H3K14Ac peptide displacement; hit rate 4.4% among 360,000; also: nearly all actives have a fitted effect of over 60% in size
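In this displacement format the biotinylated H3(5-23) peptide acetylated at Lys14 serves as ligand at 50 nM, with BAZ2B at 50 nM in PBS pH 7.4 containing 0.01% Tween-20. Donor and acceptor beads are 10 ug/mL final.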
Large screens that a line does not name were inactive; ! = not confirmed by another sample. Compounds with a hit are over-represented: about 11% of the library has one in this group of screens. Calls follow the shape of the dose curve; as a rule, active = well fitted inhibition curve with a large enough effect; inconclusive = small, poorly fitted or top-dose-only effect; inactive = no such curve, though single readings can be large or run the other way.

CC(=O)c1c(C)[nH]c(C(=O)Nc2nc(C)cs2)c1C	BAZ2B inh 50µM
COC(=O)c1ccc(C2/C(=C(/O)c3ccc(OC)cc3)C(=O)C(=O)N2Cc2ccco2)cc1 (configuration not stated)	G9a inh 45µM, JMJD2A Tudor inconclusive, BAZ2B inh inconclusive
COc1ccc(CNC(=O)Nc2ccc(C)c(C)c2)cc1	none
Cc1occc1C(=O)NNC1=CC(=O)CC(C)(C)C1	none
CN1C(=O)C(Cc2cnc[nH]2)NC1=S (configuration not stated)	G9a inh 28µM (no result: L3MBTL1 block)
CCn1c(CCc2nc3ccccc3[nH]2)n[nH]c1=S	G9a inh inconclusive, JMJD2A Tudor 4µM (no result: L3MBTL1 block)
COc1ccccc1N1CCN(C(=O)c2c(C)oc3ncn(CC(C)C)c(=O)c23)CC1	none (no result: L3MBTL1 block)
CC(=O)c1c(C)[nH]c(C(=O)OCC(=O)C(C)(C)C)c1C	BAZ2B inh inconclusive
CC(=O)NNC(=S)NC(=O)c1ccc(C)cc1	G9a inh inconclusive, BAZ2B inh inconclusive
COc1cc(/C=C2/C(=O)NN(c3ccc(C)c(Cl)c3)C2=O)cc([N+](=O)[O-])c1O	G9a inh 11µM, JMJD2A Tudor inconclusive, BAZ2B inh 32µM (no result: L3MBTL1 block)
CC1=Nc2cc([N+](=O)[O-])ccc2NC(C)(C)C1	G9a inh 32µM, JMJD2A Tudor inconclusive, BAZ2B inh inconclusive
CCN1C(=O)c2ccccc2Sc2ccc(NC(=O)c3ccc(C#N)cc3)cc21	none (no result: L3MBTL1 block)
CN(C(=O)CCc1ccccc1F)C1CCCN(Cc2ccccc2F)C1 (configuration not stated)	JMJD2A Tudor 10µM
CCOc1ccc(NC(=O)c2cc(S(=O)(=O)N3CCc4ccccc43)ccc2F)cc1	none (no result: L3MBTL1 block)
COC(=O)[C@@H]1[C@@H]2C[C@H]3c4[nH]c5ccccc5c4CCN3C[C@@H]2CC[C@@H]1O	none (no result: HP1b binding inh, L3MBTL1 block, JMJD2A Tudor, BAZ2B inh)
COC(=O)c1[nH]c2ccc(C)cc2c1NC(=O)Nc1ccc(OC)cc1	G9a inh 45µM
Cc1ccc(S(=O)(=O)Nc2c(O)c3ccccc3oc2=O)cc1	G9a inh 28µM (no result: L3MBTL1 block)
CN(C)S(=O)(=O)c1ccc(C(=O)Nc2nnc(-c3ccco3)o2)cc1	JMJD2A Tudor 89µM, BAZ2B inh 79µM (no result: L3MBTL1 block)
CCOc1ncccc1C(=O)OCCCC(=O)c1ccc(Br)cc1	none
O=C1CCCC2=C1C(c1ccc(Br)cc1)c1c([nH]c(=S)[nH]c1=O)N2 (configuration not stated)	G9a inh 0.79µM, JMJD2A Tudor 40µM, BAZ2B inh inconclusive
Cc1cc(Br)ccc1N=C1NC(=O)CS1	G9a inh 20µM
CC(C)(C)c1ccc(C(=O)NNc2cc(N3CCOCC3)nc(N3CCOCC3)n2)cc1	BAZ2B inh inconclusive
CS(=O)(=O)Nc1ccc(C2=NN(C(=O)c3ccco3)C(c3ccccc3F)C2)cc1 (configuration not stated)	G9a inh 50.1µM (no result: L3MBTL1 block, BAZ2B inh)
Cc1ccc(N(CC(=O)N2CCCCCC2)S(=O)(=O)c2ccccc2)cc1	none (no result: L3MBTL1 block)
COc1ccc(C2NC(=O)NC3=C2C(=O)CCC3)cc1 (configuration not stated)	none
Cc1ccc(NC(=O)CNCCCN2CCOCC2)cc1S(=O)(=O)N1CCCCC1	HP1b binding inh inconclusive, G9a inh 14.1µM, JMJD2A Tudor 17.8µM, BAZ2B inh 50.1µM
CC1=C(C(=O)Nc2ccc(C)cc2C)C(c2ccccc2[N+](=O)[O-])n2ncc(C(=O)Nc3ccccc3)c2N1 (configuration not stated)	G9a inh 7.1µM, JMJD2A Tudor inconclusive (no result: L3MBTL1 block)
O=c1oc2ccccc2c(O)c1C=Nc1cccnc1	G9a inh 50µM, JMJD2A Tudor inconclusive
Nc1cc(C(F)(F)F)ccc1OCC1CCCO1 (configuration not stated)	none
O=C(CN1CCN(Cc2ccc(F)cc2)C1=O)NCc1ccccc1	none (no result: L3MBTL1 block)
COc1ccc(C2C=C(c3ccc(Br)cc3)Nc3nc(N4C(=O)CCC4=O)nn32)cc1 (configuration not stated)	G9a inh 35µM, JMJD2A Tudor inconclusive, BAZ2B inh inconclusive
COc1ccc2cc(/C=C3\SC(=S)NC3=O)c(N3CCOCC3)nc2c1	G9a inh inconclusive, JMJD2A Tudor inconclusive, BAZ2B inh inconclusive
CC(C)(C)CC(=O)Nc1nnc(C(F)(F)F)s1	none
Cc1nc(-c2cccc(NC(=O)c3cccc(S(=O)(=O)N4CCCC4)c3)c2)cs1	G9a inh 10µM
COc1cccc(-c2n[nH]c3c2C(c2ccccn2)N(C)C3=O)c1 (configuration not stated)	none (no result: L3MBTL1 block)
CCN(CC)CCn1c2c(c(SCC(=O)NCc3ccccc3)nc1=O)CCC2	none
O=S(=O)(c1ccc2c(c1)CCC2)N1CCN(c2nc(-c3ccccc3)nc3ccccc23)CC1	none (no result: L3MBTL1 block, G9a inh, BAZ2B inh)
CC(=O)c1cccc([N+](=O)[O-])c1	none
COc1ccc(C2/C(=C(/O)c3ccc(C)cc3)C(=O)C(=O)N2c2ccccn2)cc1 (configuration not stated)	G9a inh 45µM (no result: L3MBTL1 block)
CCCN1CCC(=O)N(C(CSc2ccc(Br)cc2)c2ccccc2)CC1 (configuration not stated)	none (no result: L3MBTL1 block, G9a inh, BAZ2B inh)
O=C(CNCc1ccco1)Nc1ccccc1-n1cccc1	G9a inh 12.6µM, JMJD2A Tudor inconclusive, BAZ2B inh inconclusive
COc1ccc(C2=CC(c3ccc(F)cc3)n3nnnc3N2)cc1 (configuration not stated)	none
CC(C)c1ccc(NC(=O)C2CCC(CNC(=O)[C@@H]3Cc4ccccc4CN3)CC2)cc1 (some centres not stated)	none (no result: L3MBTL1 block, G9a inh)
CCCC(=O)Nc1nnc(S(=O)(=O)N2CCCCCC2)s1	HP1b binding inh inconclusive, G9a inh 13µM, JMJD2A Tudor 20µM!, BAZ2B inh 14µM!
COC(=O)c1ccc(CS(=O)(=O)c2ccc(F)cc2)o1	G9a inh 71µM (no result: L3MBTL1 block)
O=C(Nc1ccccc1)c1cc(-c2ccccc2Cl)no1	JMJD2A Tudor 28µM
Cc1cc(C)nc(Nc2cccc3ccccc23)n1	none (no result: L3MBTL1 block, G9a inh)
COc1ccc(Nc2nnc(-c3ccncc3)s2)cc1Cl	G9a inh 8.9µM (no result: L3MBTL1 block)
O=C(NC1CC1)c1cc(=S)[nH]c2ccccc12	JMJD2A Tudor 18µM (no result: G9a inh, BAZ2B inh)
O=C1N(C2CCCC2)C[C@@H]2C[C@@H](c3cccn3-c3ccccn3)N3CCC[C@@]123	none
Nc1n[nH]c(N)c1N=Nc1ccc(F)cc1	L3MBTL1 block inconclusive, JMJD2A Tudor inconclusive, BAZ2B inh inconclusive
CC(/C=C1\SC(=S)N(CCC(=O)Nc2nc(C)cs2)C1=O)=C\c1ccccc1	G9a inh inconclusive, JMJD2A Tudor 40µM, BAZ2B inh inconclusive (no result: L3MBTL1 block)
CCCC1=Nc2cc(C(=O)NC3CCCCC3)ccc2Sc2ccc(C)cc21	none (no result: L3MBTL1 block)
Cc1ccccc1N1CCN(C2CCCN(C(=O)c3noc4c3CCCC4)C2)CC1 (configuration not stated)	none (no result: L3MBTL1 block)
COc1ccccc1Nc1ccc(N)cc1	HP1b binding inh inconclusive, L3MBTL1 block inconclusive, G9a inh 13µM, JMJD2A Tudor 50µM, BAZ2B inh 28µM
Cc1ccc(C)c(-n2cc(-c3ccccc3)nc2SCC(=O)Nc2ccccc2)c1	G9a inh inconclusive, JMJD2A Tudor inconclusive, BAZ2B inh inconclusive (no result: L3MBTL1 block)

Compound activity deposited in PubChem by National Center for Advancing Translational Sciences (NCATS).
